SMILES strings stand for the structures.

The target in this assay is AMP-activated protein kinase, AMPK (Homo sapiens) (UniProt P54646+O43741+P54619+Q9UGJ0+Q9Y478+Q13131+Q9UGI9). In words: AMP-dependent Kinase enzyme assay. An in vitro enzyme assay that detects ADP turnover that is directly proportional to AMPK activity. This uses naive AMPK that is activated during the assay with MK-8722. The class given is functional. On the set-up: scale not given: direction of the effect not stated beside the values. Particulars: 30 µM.
For the compound `COC(=O)c1ncccc1N1CCCC1`, the Percent Effect turned out to be 9.09%. In the case of `COC[C@]1(O)CCN(c2cc(OC)ncn2)CC1(C)C` it was 20.7%; in that of `Cc1cnc(N2CCN(C)CC2)nc1-c1ccnn1C`, -3.23%. For `CSC1(CNC(=O)N(C)Cc2sccc2C)CCOCC1`, the Percent Effect was -7.94%.

In the case of `COc1cccc(OCC2CCCN(c3cc(C(N)=O)ccn3)C2)c1` (centres undefined), the Percent Effect was determined as 4.97%. With `CCn1cnnc1CNC(=O)N1CCOC(c2ccccc2Cl)C1` (centres undefined) the figure was 0.771%; with `CC(C)(C)CN(CCC#N)C(=O)Nc1cccc(N2CCNC2=O)c1`, -2.8%. With `CN(Cc1nncn1C)C(=O)c1cc(COc2ccccc2F)[nH]n1` the figure was -9.05%; with `CN([C@@H]1CC[C@@H](N2CCCC2)[C@@H]1O)S(=O)(=O)c1ccccc1`, -6.19%; with `CC(=O)NCC(=O)N1CCCC(C(=O)c2ccc(C(C)(C)C)cc2)C1` (centres undefined), 7.51%. In the case of `CN1CSC[C@H]1C(=O)N1CCC(CCc2ccccc2)CC1` it was -1.47%; in that of `CNC(=O)c1cccnc1NCc1ccc(Cn2cccn2)cc1`, -3.46%; in that of `Cc1cc(=O)n(CCNC(=O)c2ccccc2Cl)cn1`, -4.73%. `Cc1nc(C(C)C)sc1C(C)N(C)C(=O)c1ccc(=O)n(C)c1` (centres undefined): the Percent Effect was 5.47%. With `Cc1ccc(C(=O)NCc2cc(F)ccc2N2CCCN(C)CC2)o1` the figure was 9.19%; with `Cc1nccc(C2(C)CCCNC2)n1` (centres undefined), 13.7%. In the case of `CNC(=O)N1CCOCC1c1c(C)nn(C)c1C` (centres undefined) it was -2.45%. In the case of `COCCNc1ccc(CC2CCCN(c3ncccn3)C2)nn1` (centres undefined) it was 6.13%; in that of `CC1(C)CC(C(=O)N2CCC3(CCC(=O)N(C4CC4)C3)CC2)CCO1` (centres undefined), -0.458%.

In the case of `O=C(O)CC(CC(=O)N(Cc1ccsc1)C1CC1)c1cccs1` (centres undefined), the Percent Effect is -2.55%.

For the compound `CCn1cc(CN2CCC(c3ncc(Cl)cc3S(C)(=O)=O)CC2)c(C)n1`, the Percent Effect stood at 4.95%. Take `COCCN(CC(F)F)c1cc(COC)nc2ncnn12`: the Percent Effect came out at 0.272%. In the case of `CCCN(Cc1nnnn1C1CC1)CC1COc2ccccc2O1` (centres undefined) it was 7.59%; in that of `CCOc1ccc(CN(C)C(=O)c2nc(N3CCCC3)ncc2Cl)cc1`, -1.93%.

With `c1ccc2c(NC3CCc4ncnn4C3)ncnc2c1` (centres undefined), the Percent Effect amounted to 2.92%. In the case of `O=C(CN1CC(c2nc(-c3ccco3)no2)C1)NCc1ccc(F)cc1` it was 1.74%. In the case of `Cc1cc(CNS(=O)(=O)CCCC#N)ccc1N(C)C` it was -7.86%; in that of `N#Cc1cc(S(N)(=O)=O)ccc1N1CCc2c(Cl)cccc2C1`, 17.4%. With `O=C(Cn1nc2ccccc2n1)N1CCCC(O)(CO)C1` (centres undefined) the figure was -6.31%.

Take `CCOC(=O)N1CCC(NC(=O)c2cccc(C3CCCNC3)c2)CC1` (centres undefined): the Percent Effect was 7.59%. As for `COCCNc1nc(C)nc2c1CCN(C[C@H]1CC[C@@H](N)CC1)CC2`, the Percent Effect amounted to 1.5%. With `Cc1cc(=O)n2nc(Oc3ccc(F)c(F)c3)sc2n1`, the Percent Effect was -9.97%. With `CCc1cc(CN2CCCCC2c2ccc(F)cc2)on1` (centres undefined) the figure was 2.23%; with `COc1ccc(CN(C)Cc2c(C)noc2C)c(Br)c1OC`, 2.55%; with `CCC(NC(=O)c1cnc(N(C)C)nc1C)c1ccncc1` (centres undefined), 0.963%.

With `CCCS(=O)(=O)N1CCN(CCCO)CC1`, the Percent Effect is 89.9%. In the case of `CC1(C)OC(=O)N(CCOc2ccc(F)cc2)C1=O` it was 5.04%; in that of `Cn1nnnc1SCC1(O)CCCCC1`, 32.1%; in that of `O=C(Cc1ccsc1)N1CCC[C@@H]1Cn1c(=O)oc2ccccc21`, 28.3%.

The values above are taken from ChEMBL document CHEMBL3988442, “University of Dundee, Small-Polar-MMV Screening Library” (2021).
